Experimental data published in ChEMBL document CHEMBL4513141, “CO-ADD screening of NIH (USA) - Clinical Collection” (2021).
“And” between values parts separate entries of the source, which are not always exact repeats. Equal values may be shown once. Measured potencies and affinities stand elsewhere.

Legend:
Klebsiella pneumoniae = details: Concentration 20 uM, ASSAY_TEST Inhibition of Bacterial Growth, detection method Absorption (OD600), MEDIA CAMHB, plate type 384well, NBS, CORNING #3640, time 18 hr
Candida albicans = details: 20 µM
Cryptococcus neoformans = details: Concentration 20 uM, ASSAY_TEST Inhibition of Fungal Growth, detection method Resazurin, Absorption (OD600-OD570), plate type 384well, NBS, CORNING #3640

Row | Compound | Inhibition (Klebsiella pneumoniae) [%] | Inhibition (Candida albicans) [%] | Inhibition (Cryptococcus neoformans) [%] | Inhibition (Klebsiella pneumoniae; 20 µM) | Inhibition (Cryptococcus neoformans; 20 µM)
1 | O=c1c(O[C@@H]2O[C@H](CO)[C@@H](O)[C@H](O)[C@H]2O)c(-c2ccc(O)c(O)c2)oc2cc(O)cc(O)c12 [ISOQUERCETIN] | 10.08 | 1.9 | 3.22 |  | 
2 | Cl.O=C1CN2Cc3c(ccc(Cl)c3Cl)N=C2N1 [ANAGRELIDE HYDROCHLORIDE] | 18.04 | 3.23 | -6.07 |  | 
3 | Cc1occc(=O)c1O [MALTOL] | 10.28 | 4.42 | -2.15 |  | 
4 | CCCCN1CCCC1CNC(=O)c1cc(C#N)c2ccccc2c1OC (stereo not given) [NAFADOTRIDE] | 16.43 | 4.38 | -22.16 |  | 
5 | COc1cc(C(=O)NC2CCCNC2)cc(OC)c1OC (stereo not given) [TROXIPIDE] | 14.93 | 5.32 | 0.51 |  | 
6 | NC(=O)N1c2ccccc2C=Cc2ccccc21 [CARBAMAZEPINE] | 5.59 | 4.45 | -2.39 |  | 
7 | CCC(C)(C)C(=O)O[C@H]1C[C@@H](C)C=C2C=C[C@H](C)[C@H](CC[C@@H]3C[C@@H](O)CC(=O)O3)[C@H]21 [SIMVASTATIN] | -2.13 | 14.8 | 3.41 |  | 
8 | Cl.O.O=C1N(c2ccccc2)c2ccccc2C1(Cc1ccncc1)Cc1ccncc1 | 9.02 | 3.32 | -6.67 |  | 
9 | Oc1ccc(/C=C/c2cc(O)cc(O)c2)cc1 [RESVERATROL] | 12.99 | 2.92 | -4.32 |  | 
10 | CCCCC(=O)O[C@H]1CC[C@H]2[C@@H]3CCc4cc(O)ccc4[C@H]3CC[C@]12C [ESTRADIOL VALERATE] | 8.52 | 0.66 | 2.38 |  | 
11 | O=C(O)c1cc2ccccc2c(Cc2c(O)c(C(=O)O)cc3ccccc23)c1O.OCCOCCN1CCN(C(c2ccccc2)c2ccc(Cl)cc2)CC1 [HYDROXYZINE PAMOATE] | 14.51 | 5.15 | 7.04 |  | 
12 | NS(=O)(=O)c1cc(C(=O)O)c(NCc2ccco2)cc1Cl [FUROSEMIDE] | 9.57 | 3.34 | -7.53 |  | 
13 | O=c1[nH]c(=O)n(C2CCCO2)cc1F (stereo not given) [TEGAFUR] | 13.49 | 3.66 | -3.75 |  | 
14 | C[C@@H]1C[C@H]2[C@@H]3CCC4=CC(=O)C=C[C@]4(C)[C@@]3(F)[C@@H](O)C[C@]2(C)[C@@]1(O)C(=O)CO [DEXAMETHASONE] |  |  |  | -0.78% and 2.8% | -1.2% and -1.22%
15 | NS(=O)(=O)c1cc2c(cc1Cl)NCNS2(=O)=O [HYDROCHLOROTHIAZIDE] | 14.61 | 2.05 | -7.59 |  | 
16 | CN1C(=O)CC[C@H]1c1cccnc1 [COTININE] | 5.32 | 4.46 | -1.87 |  | 
17 | CC(O)CO.N[C@@H](C(=O)N[C@@H]1C(=O)N2C(C(=O)O)=C(CSc3c[nH]nn3)CS[C@H]12)c1ccc(O)cc1 | 6.28 | 12.3 | -40.25 |  | 
18 | CCN1CC(CCN2CCOCC2)C(c2ccccc2)(c2ccccc2)C1=O.Cl (stereo not given) | 1.35 | 4.41 | -0.87 |  | 
19 | NNCCc1ccccc1.O=S(=O)(O)O [PHENELZINE SULFATE] | 6.23 | 4.34 | -10.12 |  | 

Row | Compound | Inhibition (Klebsiella pneumoniae) [%] | Inhibition (Candida albicans) [%] | Inhibition (Cryptococcus neoformans) [%] | Inhibition (Klebsiella pneumoniae; 20 µM) | Inhibition (Cryptococcus neoformans; 20 µM)
20 | CNCC[C@@H](Oc1ccccc1C)c1ccccc1.Cl [ATOMOXETINE HYDROCHLORIDE] | 2.35 | 3.59 | 5.55 |  | 
21 | Cn1nnc2c(C(N)=O)ncn2c1=O [TEMOZOLOMIDE] | 7.88 | 1.91 | -1.17 |  | 
22 | Cc1nc2n(c(=O)c1CCN1CCC(c3noc4cc(F)ccc34)CC1)CCCC2 [RISPERIDONE] | 4.8 | 0.09 | -0.58 |  | 
23 | CN(CCO)CC(O)Cn1cnc2c1c(=O)n(C)c(=O)n2C.O=C(O)c1cccnc1 (stereo not given) [XANTHINOL NIACINATE] | 12.07 | 0.26 | -2.36 |  | 
24 | Cl.O=C(c1ccc(OCCN2CCCCC2)cc1)c1c(-c2ccc(O)cc2)sc2cc(O)ccc12 [RALOXIFENE HYDROCHLORIDE] | 7.01 | 0.43 | -13.3 |  | 
25 | CN1C(C(=O)Nc2ccccn2)=C(O)c2ccccc2S1(=O)=O.O | 9.7 | 7.55 | -5.24 |  | 
26 | CC(C(=O)[O-])c1ccc(CC2CCCC2=O)cc1.[Na+] (stereo not given) [LOXOPROFEN SODIUM] | 6.48 | 2.26 | -10.19 |  | 
27 | CC(CN1c2ccccc2Sc2ccccc21)N(C)C.Cl (stereo not given) [PROMETHAZINE HYDROCHLORIDE] | 0.77 | 3.31 | -6.2 |  | 
28 | CC(N/C(=N\C#N)Nc1ccncc1)C(C)(C)C.O (stereo not given) | 0.13 | 1.29 | -6.76 |  | 
29 | c1ccc2[nH]c(-c3cscn3)nc2c1 [THIABENDAZOLE] | 17.05 | 1.43 | -4.52 |  | 
30 | CCCNCC(O)COc1ccccc1C(=O)CCc1ccccc1 (stereo not given) [PROPAFENONE] | 6.97 | 0.01 | -5.76 |  | 
31 | CN1CCC(=C2c3ccccc3C=Cc3ccccc32)CC1.Cl [CYPROHEPTADINE HYDROCHLORIDE] | 17.49 | 3.56 | -5.58 |  | 
32 | CCCOc1ccc(C(=O)OCCN(CC)CC)cc1N.Cl [PROPARACAINE HYDROCHLORIDE] | 1.6 | 0.55 | 2.64 |  | 
33 | Br.Br.O=C1CC2(CCCC2)CC(=O)N1CCNCC1COc2ccccc2O1 (stereo not given) | 12.27 | 3.99 | -1.27 |  | 
34 | CC(=O)[C@H]1CC[C@H]2[C@@H]3C[C@H](C)C4=CC(=O)CC[C@]4(C)[C@H]3[C@@H](O)C[C@]12C [MEDRYSONE] | 12.23 | 1.89 | -4.18 |  | 
35 | CC(=O)SCC(Cc1ccccc1)C(=O)NCC(=O)OCc1ccccc1 (stereo not given) [RACECADOTRIL] | 3.98 | 5.86 | -6.78 |  | 
36 | C=CCc1ccc(O)c(-c2ccc(O)c(CC=C)c2)c1 [HONOKIOL] | 7.54 | 3.92 | 0.25 |  | 
37 | CCCCC[C@H](O)/C=C/[C@H]1[C@H](O)CC(=O)[C@@H]1CCCCCCC(=O)O [ALPROSTADIL] | 7.2 | 3.09 | 2.52 |  | 
38 | Cl.O=c1n(CCCN2CCN(c3cccc(Cl)c3)CC2)nc2ccccn12 [TRAZODONE HYDROCHLORIDE] | 4.82 | 3.08 | -5.73 |  | 

Row | Compound | Inhibition (Klebsiella pneumoniae) [%] | Inhibition (Candida albicans) [%] | Inhibition (Cryptococcus neoformans) [%] | Inhibition (Klebsiella pneumoniae; 20 µM) | Inhibition (Cryptococcus neoformans; 20 µM)
39 | Nc1nc(N)c2nc(-c3ccccc3)c(N)nc2n1 | -1.05 | 4.35 | 1.8 |  | 
40 | CNC(=C[N+](=O)[O-])NCCSCc1ccc(CN(C)C)o1.Cl [RANITIDINE HYDROCHLORIDE] | 4.5 | 2.99 | 5.97 |  | 
41 | COc1cc(OC)c(C(=O)CCCN2CCCC2)c(OC)c1.Cl | 10.87 | 3.75 | -6.77 |  | 
42 | NC(CO)(CO)CO.O=C(c1ccccc1)c1ccc2n1CCC2C(=O)O (stereo not given) [KETOROLAC TROMETHAMINE] | 3.11 | -0.08 | -4.39 |  | 
43 | CC(COc1ccccc1Cc1ccccc1)N1CCCCC1.O=P(O)(O)O (stereo not given) | 14.21 | 3.69 | 0.43 |  | 
44 | Br.CN(C)CCCC1(c2ccc(F)cc2)OCc2cc(C#N)ccc21 (stereo not given) [CITALOPRAM HYDROBROMIDE] | 0.36 | 2.48 | -12.2 |  | 
45 | CCCNC(=O)NS(=O)(=O)c1ccc(Cl)cc1 [CHLORPROPAMIDE] | 11.38 | 3.19 | 0 |  | 
46 | COc1cc(N)c(Cl)cc1C(=O)N[C@@H]1CCN(CCCOc2ccc(F)cc2)C[C@@H]1OC.O [(R,S)-CISAPRIDE MONOHYDRATE] | 7.83 | 1.98 | 3.24 |  | 
47 | O=C(O)CCNC(=O)c1ccc(N=Nc2ccc(O)c(C(=O)O)c2)cc1 | 9.82 | 4.41 | -5.87 |  | 
48 | CN(C/C=C/C#CC(C)(C)C)Cc1cccc2ccccc12.Cl [TERBINAFINE HYDROCHLORIDE] | 11.69 | 32.9 | 35.41 |  | 
49 | Cc1ccc(O)c([C@H](CCN(C(C)C)C(C)C)c2ccccc2)c1.O=C(O)C(O)C(O)C(=O)O [TOLTERODINE TARTRATE] | 6.3 | 4.41 | -7.64 |  | 
50 | CN(C)CCCN1c2ccccc2CCc2ccccc21.Cl [IMIPRAMINE HYDROCHLORIDE] | 11.14 | 0.7 | 0.01 |  | 
51 | CCCCCCCCCCC[C@@H](C[C@@H]1OC(=O)[C@H]1CCCCCC)OC(=O)[C@H](CC(C)C)NC=O [ORLISTAT] | 7.06 | 1.01 | -4.7 |  | 
52 | Nc1nc(Cl)nc2c1ncn2[C@@H]1O[C@H](CO)[C@@H](O)[C@H]1O | 2.26 | 4.78 | 0.98 |  | 
53 | CN(C)CCC[C@@]1(c2ccc(F)cc2)OCc2cc(C#N)ccc21.O=C(O)C(=O)O [ESCITALOPRAM OXALATE] | 13.63 | 3.94 | -10.38 |  | 
54 | CN[C@@H]1[C@H](O)[C@H](NC)[C@H]2O[C@@]3(O)C(=O)C[C@@H](C)O[C@H]3O[C@@H]2[C@H]1O.Cl.Cl.Cl.O.O.O | 37.26 | 2.22 | -1.83 |  | 
55 | CC(C)(C)C(O)/C=C/c1ccc2c(c1)OCO2 (stereo not given) [STIRIPENTOL] | 6.61 | 4.55 | 2.5 |  | 
56 | CCCc1c(OCCCCc2nnn[nH]2)ccc(C(C)=O)c1O [TOMELUKAST] | 5.45 | 4.49 | 3.29 |  | 
57 | CCCC(=O)Nc1ccc(OCC(O)CNC(C)C)c(C(C)=O)c1.Cl (stereo not given) [ACEBUTOLOL HYDROCHLORIDE] | 19.26 | 1.82 | -1.83 |  | 
